Measured values published in PubChem BioAssay AID504727 (Broad Institute, 2011).
Where “and” joins values, the source holds several entries; their conditions need not be identical. Identical values can stand only once. Calls of active or inactive are those of the source.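 How the source made its calls: active means fitted half-maximal concentration AC50 at or below ten times the highest valid tested dose, with signal falling as DNA is displaced (actives reach about 34 µM in these data); inconclusive means flat fit at moderate signal loss, or poor fit quality; inactive means the rest, including signal rising instead of falling.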

Assay: acridine orange-DNA binding displacement – biochemical, fluorescence polarization, cherry-picked samples, set 2, artefact control for KSHV LANA DNA-binding inhibitor project, dose response (AID 504727)

Row | Structure (SMILES) | AC50
1 | O=C(CN1CCN(C(=O)CNC(=O)c2ccc3c(c2)OCO3)CC1)Nc1ccc(F)cc1 | inactive
2 | O=C1c2c(O)ccc(O)c2C(=O)c2c(NCCNCCO)ccc(NCCNCCO)c21 | 1.34 µM (active) and 2.32 µM (active)
3 | Cc1ccc(NC(=O)CN2C(=O)N/C(=C/c3cccn3-c3ccc(C(=O)O)cc3)C2=O)cc1 | inactive
4 | O=S(=O)(O)c1cccc2c(N=Nc3ccc(O)c4ncccc34)cccc12 | inactive
5 | NNC(=S)Nc1ccc(S(=O)(=O)N2CCOCC2)cc1 | inactive
6 | COC(=O)c1c(C)oc2ccc(N(C(C)=O)S(=O)(=O)c3ccccc3)cc12 | inactive
7 | Cc1cccc(-c2nsc(SCC(=O)Nc3nccs3)n2)c1 | inactive
8 | Oc1ccc(-c2nc3ccccn3c2NCc2ccco2)cc1 | inactive
9 | CCOC(=O)C1(Cc2cccc(F)c2)CCN(Cc2c(C)nn(CC)c2C)CC1 | inactive
10 | CCc1ccc[n+](-c2[nH]c(=O)sc2/C=N/NC([S-])=Nc2ccccc2)c1 | 14.8 µM (active)
11 | O=C1CN=C(Nc2ccccc2Cl)N1Cc1ccc2c(c1)OCO2 | inactive
12 | COc1ccc(NS(=O)(=O)c2ccc3c(c2)[C@H]2C=CC[C@H]2[C@@H](c2ccc(C(=O)O)cc2)N3)cc1 | inactive
13 | NC(=S)NN=Cc1ccc(-c2ccc(S(=O)(=O)Nc3ncccn3)cc2)o1 | inactive
14 | O=C(O)C1Nc2c(O)cc(Cl)c([N+](=O)[O-])c2C2C=CCC12 (stereo not drawn) | inactive
15 | CCc1ccc(C2CC(c3cccc(Cl)c3)n3nc(N)nc3N2)cc1 (stereo not drawn) | inactive
16 | O=C1c2ccccc2-c2onc3ccc(NCc4ccco4)c1c23 | 3.82 µM (active)
17 | CNc1c2cccc(C)c2nc2c(C(=O)NCCN(C)C)cccc12 | 6.16 µM (active)
18 | CCN(c1ccc(C)cc1C)S(=O)(=O)c1nnc(NC(=O)c2ccco2)s1 | inactive
19 | O=C1C=CC2=C3c4cc(O)c(O)cc4CC3(O)COC2=C1O (stereo not drawn) | inactive

Row | Structure (SMILES) | AC50
20 | CCC(=O)Oc1ccc2c(c1)O/C(=C\c1ccco1)C2=O | inactive
21 | NC(=O)C1=NOC(CNc2ncc(C(F)(F)F)cc2Cl)C1 (stereo not drawn) | inactive
22 | Cc1ccc(NC(=S)N/C(=N/S(=O)(=O)c2ccccc2)c2ccccc2)cc1 | inactive
23 | CS(=O)(=O)c1cccc(C(=O)Oc2ccccc2)c1 | inactive
24 | COc1ccccc1CNC(=O)C(=O)NCC1CCCN1S(=O)(=O)c1cccs1 (stereo not drawn) | inactive
25 | CCN(CCCNC(=O)Cn1cc2c(n1)CCCC2)c1cccc(C)c1 | inactive
26 | COc1ccc(N(CC(=O)NCc2ccc3c(c2)OCO3)C(=O)c2csnn2)cc1 | inactive
27 | Cc1ccc(OCC(=O)O/N=C(\N)Cc2ccc([N+](=O)[O-])cc2)cc1C | inactive
28 | CNc1ccc2c3c(cccc13)C(=O)N(C)C2=O | 0.872 µM (active)
29 | COc1cccc(/C=N/NC(=O)C(=O)NCc2cccnc2)c1O | inactive
30 | COc1cc(C(=S)N2CCN(c3cccc(Cl)c3)CC2)ccc1O | inactive
31 | CC1Cc2ccccc2N1C(=O)CCS(=O)(=O)c1cccs1 (stereo not drawn) | inactive
32 | Cc1ccc(C)c(OCC(=O)N(Cc2nnc(-c3ccccc3Cl)o2)C2CC2)c1 | inactive
33 | Nc1nc(-c2ccc(C(=O)O)cc2)cs1 | inactive
34 | CC1=[N+](C)N(c2ccccc2)C(=O)C1N=C/C=C/c1ccccc1 (stereo not drawn) | inactive
35 | CCc1ccc(N2CC(C(=O)OCC(=O)N(CC)c3c(N)n(Cc4ccccc4)c(=O)[nH]c3=O)CC2=O)cc1 (stereo not drawn) | inactive
36 | COc1ccc(/C=N/NC(=O)c2ccc3nc[nH]c3c2)c(OC)c1 | inactive
37 | CCN1/C(=C2/SC(=S)N(NC(C)=O)C2=O)Sc2ccc(OC)cc21 | 18.8 µM (active)
38 | O=C(O)Cc1ccc(N=Nc2c(O)c(C(=O)O)cc3ccccc23)cc1 | inactive
